Data: the OligoGym collection

Molecular target: XAGE3
Assay: pooled miR-30 sensor sort-seq; sequence = guide strand
Conditions: shRNA
Also: reference of the scale not given here.

Sequence | sensor-assay potency score (higher = more potent)
TGGCATTTTAAATTGTTCTGAT | -0.221
TGCACCCTGATCTTCTTCTCTC | -0.916
TCTCCTGACCAGGTGCAGGATC | -0.873
TCTCTCTCCTGACCAGGTGCAG | -1.38
TTCCTCTTGCTGAGGCTCCTCA | -0.958
TTGAGTCTCAGCTGCACCCTGA | -0.3
TTTCAGTTGGTGGTTCCTCTTG | -0.62
TTCTTCTCTCTCCTGACCAGGT | -0.766
TGGTACACTTCTCCTCGGCCTA | -1.1
TGATCTTCTTCTCTCTCCTGAC | -1.05
TCTTCTTCTCTCTCCTGACCAG | -1.02

Molecular target: XAGE5
Assay: as above
Conditions: shRNA

Sequence | sensor-assay potency score (higher = more potent)
CAAGTCGTAAACATCGTCTTGG | -0.817
TGAGCAAGTCGTAAACATCGTC | -0.511
TCATCTTCTCTCTTCTGACCAG | -0.307
TAGGCACTTGAATCTCAGCTGC | -0.239
TATCTCCGCATTCATCCCCAGT | -1.35
AAGTCGTAAACATCGTCTTGGT | -0.56
TTCAGTTGGTGGTTCTTCTTGT | 0.414
TTCTTCTTGTTGAGGCTCTGGC | -0.323
TTTTAAATTGCTCTGATTTTGG | -0.858
TTAGGCACTTGAATCTCAGCTG | 0.649
TTGGTGGTTCTTCTTGTTGAGG | -1.63
TTTCAGTTGGTGGTTCTTCTTG | -0.699

Molecular target: XCL2
Assay: as above
Conditions: shRNA

Sequence | sensor-assay potency score (higher = more potent)
CTATGTGAGACTTCACTCCCTA | -0.487
TAAAAGGTGAGTATAATCTCAG | -0.178
TGCTAACTGGCAGTCGCTGGGT | -0.761
TCACACAGGTCCTCCTATGTGA | -0.506
TTGATTCTGCTAACTGGCAGTC | -0.401
TATAATCTCAGTCCATGAGGGT | -0.365
TCTTGATTCTGCTAACTGGCAG | -0.712
TCTGCTAACTGGCAGTCGCTGG | -0.99
ATAATCTCAGTCCATGAGGGTG | -1.29
TATGTGAGACTTCACTCCCTAC | -0.968
TTCTGCTAACTGGCAGTCGCTG | -1.02
CTTGATTCTGCTAACTGGCAGT | -1.63

Molecular target: XKR5
Assay: as above
Conditions: shRNA

Sequence | sensor-assay potency score (higher = more potent)
TAATATTGTACCCTAATCCAAA | -1.28
TATCTGTGAAGTCTGAGGCTAG | 0.0293
TTGATCTTAGACACATTTCCTG | 0.217
TAAATTACCAGTGAGACACTGC | 0.68
TTCTCTAATAAATATAGTGTAT | -1.07
